Screening data from PubChem BioAssay.
NTMT1 inh – Primary qHTS for Inhibitors of N-terminal methyltransferase 1 (NTMT1): MTaseGlo Assay. NTMT1 MTase-Glo SAH luminescence, purified enzyme. N-terminal Xaa-Pro-Lys N-methyltransferase 1 (Homo sapiens), Q9BV86. 59,000 compounds, 2.5% hits. Potency, µM (titrated, usually from 114 µM), without a hit: top-dose activity change, negative = inhibition, most hits filed as inhibitors;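 note: potency is the fitted concentration of half-maximal effect; plate controls were DMSO vehicle for no effect and no enzyme for full effect; nearly all actives have a fitted effect of over 65% in size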
Target sequence (Q9BV86 whole entry, looked up): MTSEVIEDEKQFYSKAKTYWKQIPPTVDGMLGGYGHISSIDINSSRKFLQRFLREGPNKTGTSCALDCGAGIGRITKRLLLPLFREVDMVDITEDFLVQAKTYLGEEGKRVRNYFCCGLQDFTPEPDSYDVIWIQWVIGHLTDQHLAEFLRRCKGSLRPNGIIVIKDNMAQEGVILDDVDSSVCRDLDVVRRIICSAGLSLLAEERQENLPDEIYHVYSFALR
FH mod – Identification of activators of human fumarate hydratase by quantitative high-throughput screening; Potency, µM (series often up to 79.9 µM), for the others: at the top dose activity change, negative = inhibition, most hits filed as inhibitors; Fumarate hydratase, mitochondrial (Homo sapiens), P07954; FH coupled MDH/diaphorase resazurin fluorescence, 15 min; 54,000 compounds, 0.22% hits; AID 1347055, 2019; note: potency is the fitted concentration of half-maximal effect; % is set by controls: 0 for no effect and ±100 for the full control effect; the screen sought activators but most active calls are inhibition curves; nearly all actives have a fitted effect of over 45% in size
HTT-AS promoter – Primary qHTS for Identification of Small Molecule Activators of Huntingtin-Antisense Promoter Activity. HEK293 HTT-AS promoter firefly luciferase reporter, 24 h; response scale: percent change from vehicle, -100% = no light. 48,000 compounds, 0.24% hits. Potency, µM (series often up to 57.5 µM), for inactives: at the top dose activity change, positive = activation, hits mostly activators. AID 1508624, 2021; note: potency is the fitted concentration of half-maximal effect; nearly all actives have a fitted effect of over 55% in size
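Luminescence was read after Dual-Glo reagent and a 10 min room-temperature incubation. Values were normalized to vehicle (0% activity) and zero RLU (-100% activity). Reporter HEK293 cells had been exposed to compounds (up to 57.5 uM final) for 24 h.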
HTT prom inh – Primary qHTS for Identification of Small Molecule Inhibitors of Huntingtin Promoter Activity. HEK293 HTT promoter firefly luciferase reporter, 24 h. Potency, µM (titrated, usually from 57.5 µM), inactives show at the top dose activity change, negative = inhibition, usual class: inhibitors. 48,000 compounds, 0.93% hits. AID 1508623, 2021; note: potency is the fitted concentration of half-maximal effect; nearly all actives have a fitted effect of over 50% in size
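HEK293 luciferase promoter-reporter cells (2,500/well) plated 24 h, then compounds added at up to 57.5 uM final for 24 h at 37 °C. Firefly luminescence by Dual-Glo, normalized to vehicle (0%) and zero RLU (-100%).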
GALK inh – qHTS Assay for Inhibitors of Human Galactokinase (GALK): NCGC Sytravon Library Screen; P51570; recombinant GALK, Kinase-Glo ATP luminescence, 1 h; Potency, µM (doses to about 57.5 µM), for inactives: top-dose activity, negative = inhibition, hits mostly inhibitors; 44,000 tested, under 10 active;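 note: plate controls were full GALK reaction for no effect and reaction lacking GALK for full effect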
Target sequence (P51570 whole entry, looked up): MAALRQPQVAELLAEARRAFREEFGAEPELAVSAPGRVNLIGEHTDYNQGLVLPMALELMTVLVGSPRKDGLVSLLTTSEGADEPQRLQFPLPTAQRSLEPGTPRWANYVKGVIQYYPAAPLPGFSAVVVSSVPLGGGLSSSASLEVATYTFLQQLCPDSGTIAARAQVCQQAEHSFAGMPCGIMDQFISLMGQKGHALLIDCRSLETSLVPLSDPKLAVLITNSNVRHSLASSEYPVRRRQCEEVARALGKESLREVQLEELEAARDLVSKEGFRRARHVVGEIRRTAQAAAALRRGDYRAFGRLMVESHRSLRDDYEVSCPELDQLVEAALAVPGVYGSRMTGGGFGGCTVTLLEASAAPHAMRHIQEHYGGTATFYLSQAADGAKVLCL
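Reactions with and without enzyme served as controls. GALK at 5 nM phosphorylates 100 uM galactose using 35 uM ATP (HEPES pH 8.0, Mg2+) for 1 h at RT, with luminescence read 10 min after adding Kinase-Glo Plus.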
An asterisk follows results filed as active; u = inconclusive; x = no result given; ! = repeats disagree; [ ] = dose if it differs, or a comment. Sampled rows, rich in hits. Any-hit rate of the full collection: about 2.5%. Calls come from the whole dose curve; as a rule, active = well fitted curve in the direction sought with a large enough effect; inconclusive = small, poorly fitted or top-dose-only effect, or another doubt; inactive = no such curve, though single readings can be large; an effect the other way counts as inactive or inconclusive.

SMILES	NTMT1 inh	FH mod	HTT-AS promoter	HTT prom inh	GALK inh
COc1cc(O)c(C(CC(=O)N2CCC[C@H](C)C2)c2ccc3c(c2)OCO3)c(OC)c1 (stereo partly specified)	3%[228 µM]	x	x	x	x
CCOC(=O)C1CCC(C(=O)Nc2ccc([S+](=O)([O-])Nc3nccs3)cc2)CC1 (stereo unspecified)	14%	x	x	x	x
O=c1cc(-c2ccccc2)oc2ccccc12	100µM*	-15%	u	39%[116 µM]	x
Cc1cccc(C=NNc2cc(N3CCOCC3)nc(OCCc3ccccn3)n2)c1	22µM*	6%[53.3 µM]	-28%	u	x
COc1cc(/C=C2\C(=O)Nc3ccccc32)ccc1O	79µM*	x	x	x	x
CCOc1ccc(CCNC(=O)CCc2c(C)nc3cc(-c4ccccc4OC)nn3c2C)cc1	-4%	-26%	-81%	13µM*	9%
CN1CC[C@@H](c2c(O)cc(O)c3c(=O)cc(-c4ccccc4Cl)oc23)[C@@H](O)C1	24µM*!	-2%[53.3 µM]	u	u	x
Cc1cccc(N(C)C(CNS(=O)(=O)c2ccccc2)c2ccccc2)c1 (stereo unspecified)	-2%	-23%	-31%	u	-4%
CC(C)c1ccc(NC(=O)c2cc(S(=O)(=O)NCCc3ccccc3)ccc2F)cc1	5%	u	-33%	u	-1%
Cc1ccc(NC(=O)c2cccc(N3CCCS3(=O)=O)c2)cc1	15%	-22%	u	10%	-1%
Cc1ccccc1NS(=O)(=O)c1ccc2c(c1)NC(=O)CCS2	8%	-6%	-26%	-22%	-7%
O=C1NC(=O)C(c2ccccc2[N+](=O)[O-])=C1Nc1ccc(O)c(Cl)c1	45µM*!	25µM*!	-28%	-18%	x
COc1ccc(C2COc3cc(O)ccc3C2)c(O)c1 (stereo unspecified)	9%[57.5 µM]	-10%	x	x	x
COC(=O)c1ccc([C@H]2Nc3ccc(S(=O)(=O)Nc4ccc(C)cc4)cc3[C@H]3C=CC[C@H]32)cc1	-20%	-21%	-11%	-20%	0%
COc1cc2nc(N3CCCCC3)nc(NC3CCN(Cc4ccccc4)CC3)c2cc1OC	45µM*	x	x	x	x
COc1ccc(-c2cc(C(C)=O)c(C)n2CCC(=O)Nc2ccc(C)cc2Cl)cc1	89µM*	2%	-33%	-39%	0%
Oc1cccc(-c2c3nc(c(-c4cccc(O)c4)c4ccc([nH]4)c(-c4cccc(O)c4)c4nc(c(-c5cccc(O)c5)c5ccc2[nH]5)CC4)C=C3)c1	22µM*	-22%[53.3 µM]	-27%	u	x
CCc1ccccc1N1C(=O)N(Cc2cccc(Cl)c2)c2ccccc2S1(=O)=O	89µM*	-14%	-40%	u	-4%
Cc1cc(-c2ccc(/C=C3\SC(=Nc4ccc(Cl)c(C(=O)O)c4)NC3=O)o2)c([N+](=O)[O-])cc1C	25µM*	25µM*	x	x	x
O=C(O)c1ccc(-c2c[nH]c3ncc(-c4ccccc4)cc23)cc1C1CCCC1	25µM*	32µM*!	-11%	-18%	x
C1=C/COCc2cc(ccc2OCCN2CCCC2)Nc2nccc(n2)-c2cccc(c2)COC/1	25µM*	9%	x	x	x
Cc1ccc(N[S+](=O)([O-])c2cc3c(cc2Cl)CCC(=O)N3)cc1Br	6%	x	x	x	x
N=C1S/C(=C\c2ccc(-c3ccc4c(c3)C(=O)NC4=O)o2)C(=O)N1c1ccc(Br)cc1	-13%[57.5 µM]	x	x	x	x
O=C(O)c1ccccc1-c1ccc(/C=c2\sc3nc4cc(Br)cnc4n3c2=O)o1	35µM*	x	x	x	x
COCCNC(=O)c1ccc2nc(CCc3ccccc3)oc2c1	89µM*	1%	u	24%	2%
SMILES	NTMT1 inh	FH mod	HTT-AS promoter	HTT prom inh	GALK inh
CCOc1ccc(-c2oc3ccccc3c(=O)c2O)cc1OCC	6%	3%	u	25%	-1%
O=C(NC1CCCc2c1cnn2-c1ccc(F)cc1F)c1ccccc1 (stereo unspecified)	79µM*!	x	x	x	x
O=C(Nc1ccccc1F)c1ccc2c(Cl)c3c(nc2c1)CCC3	25µM*	u	-68%	13µM*	3%
CCOc1ccc(C(=O)Nc2ccc(S(=O)(=O)N(Cc3ccccc3)c3ccccc3)cc2)cc1	8%	-19%	-94%	1.8µM*	-1%
Cc1ccc(-c2cc(C(=O)Nc3ccncc3)c3ccccc3n2)cc1C	0%	x	x	x	x
CCc1cccc(NC(=O)Nc2ccc3c(c2)N(C)C(=O)c2ccccc2S3)c1	5%	2%	-38%	32µM*	u
COC(=O)c1c(NC(=O)CCCOc2ccc(C)cc2)sc2c1CCCC2	-6%	27%	-19%	-10%	-1%
COc1cc(C(=O)O)ccc1NC(=O)C1NC(CC(C)(C)C)C(C#N)(c2ccc(Cl)cc2F)C1c1cccc(Cl)c1F (stereo unspecified)	u	32µM*	x	x	x
O=C(Nc1ccccc1F)c1ccc(Cn2nc(N3CCN(c4ccccc4)CC3)ccc2=O)o1	0%	-10%	-31%	u	3%
CCOc1ccc(/C=C/C(=O)Nc2sc3c(c2C(=O)OC)C(C(=O)OC)CC3)cc1 (stereo unspecified)	10µM*	1%	-10%	-13%	-1%
CC(=O)c1cccc(NC(=O)c2noc3c2CSc2ccccc2-3)c1	3%	6%	1.4µM*	52%	2%
Cc1ccc(C(=O)Nc2ccc(S(=O)(=O)N(Cc3ccccc3)c3ccccc3)cc2)cc1	13%	-19%	-35%	u	0%
FC(F)(F)c1ccc(CSc2nc3ncc(Br)cc3[nH]2)cc1	6%[57.5 µM]	x	x	x	x
CNCc1ccc(C)c(NC(=O)c2ccc(Nc3nc(-c4ccccc4)c4ccccc4n3)cc2)c1	35µM*	7%	x	x	x
CCN(CC)C(=O)c1ccc2c(c1)ncn2-c1cccc(C)c1	0%	x	x	x	x
O=c1c(Nc2ccc(Br)c(Br)c2)c(Nc2nnc(-c3ccncc3)s2)c1=O	79µM*	x	x	x	x
FC(F)(F)c1cccc(Nc2nc3nonc3nc2Nc2ccc(Cl)cc2)c1	9%	u	-94%	0.35µM*	-7%
c1cncc(-c2ccc(CNc3nc(C4CCCC4)nc4ccccc34)cc2)c1	9%	x	x	x	x
O=C(Nc1ccc(Cl)c([N+](=O)[O-])c1)Nc1nnc(C2CCCCC2)s1	6%	x	x	x	x
